Where “and” joins values, the source holds several entries; their conditions need not be identical. Identical values can stand only once. Inconclusive results are not listed. Entries that show only a call come without a potency. A structure can be active in one record and inactive in another. Calls of active or inactive are those of the source. Unless noted, the call rests on the fitted dose curve; in most records, active means well fitted curve in the direction sought with a large enough effect in the repeat runs; inconclusive means weak or mixed curves; inactive means no such curve, though single readings can be large; an effect the other way counts as inactive or inconclusive.
Tests used:
[1] = A CellTox Green Cytotoxicity Assay to monitor cytotoxicity in HEK293 cells - 32 hour (AID 1224881); further: nearly all actives have a fitted effect of over 40% in size
Procedure, shortened: (§1)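 Tox21 screen in HEK293: membrane-impermeant cyanine dye fluoresces on binding dead-cell DNA; compound pinned 5 h post-seeding, plates held at 37 C, signal read repeatedly through 40 h.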

[2] = A CellTox Green Cytotoxicity Assay to monitor cytotoxicity in HepG2 cells - 0 hour (AID 1224882); further: nearly all actives have a fitted effect of over 35% in size
Procedure, shortened: (§2)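 Measurements at 0, 8, 16, 24, 32 and 40 h of treatment captured CellTox Green fluorescence in HepG2 cells that had been co-plated with reagent and preincubated 5 h at 37 C/5% CO2.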

[3] = A CellTox Green Cytotoxicity Assay to monitor cytotoxicity in HepG2 cells - 32 hour (AID 1224883); further: nearly all actives have a fitted effect of over 50% in size; further: potency means the concentration at half of the fitted maximal effect
Procedure, shortened: as §2

[4] = A CellTox Green Cytotoxicity Assay to monitor cytotoxicity in HEK293 cells - 8 hour (AID 1224884); further: nearly all actives have a fitted effect of over 35% in size
Procedure, shortened: as §1

[5] = qHTS RealTime-Glo MT Cell Viability Assay in HEK293 cells - 24 hour (AID 1224886); further: nearly all actives have a fitted effect of over 50% in size; further: potency means the concentration at half of the fitted maximal effect
Procedure, shortened: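 HEK293 cells were seeded at 600 cells/well together with NanoLuc luciferase and cell-permeant prosubstrate, preincubated 5 h at 37 C/5% CO2, then given compound in DMSO by pintool. Luminescence from viable-cell prosubstrate reduction was read repeatedly over 40 h.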

[6] = qHTS RealTime-Glo MT Cell Viability Assay in HEK293 cells - 8 hour (AID 1224887); further: top concentration of the series differs between compounds; nearly all actives have a fitted effect of over 50% in size
Procedure, shortened: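 HEK293 + NanoLuc + prosubstrate, 600 cells/well; 5 h, 37 C/5% CO2; compound 23 nL in DMSO by pintool; 37 C; luminescence read at 0, 8, 16, 24, 32 and 40 h time points.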

[7] = A CellTox Green Cytotoxicity Assay to monitor cytotoxicity in HEK293 cells - 16 hour (AID 1224888); further: nearly all actives have a fitted effect of over 35% in size
Procedure, shortened: as §1

[8] = qHTS RealTime-Glo MT Cell Viability Assay in HepG2 cells - 0 hour (AID 1224889); further: nearly all actives have a fitted effect of over 50% in size
Procedure, shortened: (§3)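 HepG2 cells were seeded at 600 cells/well together with NanoLuc luciferase and a cell-permeant prosubstrate, preincubated 5 h at 37 C/5% CO2, then pin-dosed with compounds in DMSO. Nonlytic luminescence from viable cells was read at each time point.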

[9] = A CellTox Green Cytotoxicity Assay to monitor cytotoxicity in HepG2 cells - 8 hour (AID 1224890); further: nearly all actives have a fitted effect of over 45% in size
Procedure, shortened: as §2

[10] = qHTS assay to identify small molecule antagonists of the estrogen receptor alpha (ER-alpha) signaling pathway using the BG1 cell line in the presence of 0.1 nM 17-beta-estradiol - cell viability counter screen (AID 1259241); further: nearly all actives have a fitted effect of over 40% in size
Procedure, shortened: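 Cells were plated and left 24 hr, compounds in DMSO were pinned in, 17beta-estradiol was added to 0.1 nM final, and after 22 hr CellTiter-Fluor reagent was added for 30 min before fluorescence was read.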

[11] = qHTS assay to identify small molecule antagonists of the androgen receptor (AR) signaling pathway using the MDA cell line in the presence of 0.5 nM R1881 - cell viability counter screen (AID 1259242); further: nearly all actives have a fitted effect of over 45% in size
Procedure, shortened: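 Concentration-response screen of compounds for toxicity in MDA-kb2 reporter cells: 16 hr at 37C with 0.5 nM R1881, endpoint live-cell protease fluorescence measured in the reporter wells.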

[12] = qHTS assay to identify small molecule HDAC inhibitors (AID 1259364);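 further: wild-type HCT-116 cells with endogenous class I/II HDAC activity; top concentration of the series differs between compounds; nearly all actives have a fitted effect of over 45% in size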
Procedure, shortened: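 Screening used wild-type human colon HCT-116 cells incubated overnight, dosed with compounds for 2 hours, and assayed with a homogeneous luminogenic HDAC I/II reagent for 30 minutes at room temperature.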

[13] = qHTS assay to identify small molecule HDAC inhibitors - cell viability counter screen (AID 1259365)
Procedure, shortened: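 Counter screen in wild-type HCT-116 cells: compounds dissolved in DMSO are pin-transferred onto overnight-plated cells and left 2hr at 37C. ATP-based CellTiter-Glo luminescence then measures viable cells.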

[14] = qHTS assay to identify small molecule agonists of the sonic hedgehog signaling (Shh) pathway - cell viability counter screen (AID 1259366); further: nearly all actives have a fitted effect of over 50% in size
Procedure, shortened: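 Cells are plated at 2,000 per well and left 4hr at 37C, 5% CO2 before compound addition. After 23hr of treatment, CellTiter-Fluor reagent is added for 1hr at 37C and fluorescence is measured.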

[15] = qHTS assay to identify small molecule antagonists of the sonic hedgehog signaling (Shh) pathway - cell viability counter screen (AID 1259367); further: nearly all actives have a fitted effect of over 55% in size; further: potency means the concentration at half of the fitted maximal effect
Procedure, shortened: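 Viability was read by CellTiter-Fluor fluorescence in the same wells, reagent added 23 hr into compound treatment and incubated 1 hr at 37C. The 3T3 Gli1-Luc reporter cells (2,000/well) received conditioned medium after compound and ran 24 hr.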

[16] = qHTS assay to identify small molecule agonists of the sonic hedgehog signaling (Shh) pathway (AID 1259368; calls by dose curve;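 further: NIH/3T3-derived 3T3Gli1-Luc cells carrying a stable Gli1-driven firefly luciferase reporter; series mostly up to about 92 µM; nearly all actives have a fitted effect of over 15% in size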)
Procedure, shortened: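 Hedgehog pathway agonism scored by increased firefly luciferase luminescence in 3T3Gli1-Luc cells treated 24 hr at 37 C; detection used a 30 min room-temperature reagent incubation.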

[17] = qHTS assay to identify small molecule phospholipidosis (PLD) inducers (AID 1259344; active means well fitted curve in the direction sought with a large enough effect; an effect the other way counts as inactive or inconclusive)
Procedure, shortened: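 Phospholipid accumulation was scored by imaging: fixed, Hoechst-counterstained HepG2 cells stained with LipidTOX Red after 24 h compound exposure at 37 C. Read-outs were pit count and pit intensity per well or per cell, with amiodarone and DMSO controls.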

[18] = qHTS RealTime-Glo MT Cell Viability Assay in HepG2 cells - 16 hour (AID 1224885); further: nearly all actives have a fitted effect of over 50% in size
Procedure, shortened: as §3

[19] = target: Androgen receptor (Homo sapiens) (UniProt P10275); assay: qHTS assay to identify small molecule antagonists of the androgen receptor (AR) signaling pathway using the MDA cell line in the presence of 0.5 nM R1881 (AID 1259243); further: nearly all actives have a fitted effect of over 50% in size
Procedure, shortened: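 With R1881 held at 0.5 nM (final), compound effects on MMTV-luciferase expression in MDA-kb2 cells were scored by luminescence after a 16 hr, 37C incubation.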

[20] = target: Estrogen receptor (Homo sapiens) (UniProt P03372); assay: qHTS assay to identify small molecule antagonists of the estrogen receptor alpha (ER-alpha) signaling pathway using the BG1 cell line in the presence of 0.1 nM 17-beta-estradiol (AID 1259244); further: nearly all actives have a fitted effect of over 50% in size
Procedure, shortened: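 Compounds were tested against 0.1 nM (final) 17beta-estradiol in VM7Luc4E2 cells, which express full-length ER-alpha and an ERE-luciferase reporter; luminescence was recorded following 22 h exposure.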

Chain of Androgen receptor (Homo sapiens) (P10275 whole entry, looked up): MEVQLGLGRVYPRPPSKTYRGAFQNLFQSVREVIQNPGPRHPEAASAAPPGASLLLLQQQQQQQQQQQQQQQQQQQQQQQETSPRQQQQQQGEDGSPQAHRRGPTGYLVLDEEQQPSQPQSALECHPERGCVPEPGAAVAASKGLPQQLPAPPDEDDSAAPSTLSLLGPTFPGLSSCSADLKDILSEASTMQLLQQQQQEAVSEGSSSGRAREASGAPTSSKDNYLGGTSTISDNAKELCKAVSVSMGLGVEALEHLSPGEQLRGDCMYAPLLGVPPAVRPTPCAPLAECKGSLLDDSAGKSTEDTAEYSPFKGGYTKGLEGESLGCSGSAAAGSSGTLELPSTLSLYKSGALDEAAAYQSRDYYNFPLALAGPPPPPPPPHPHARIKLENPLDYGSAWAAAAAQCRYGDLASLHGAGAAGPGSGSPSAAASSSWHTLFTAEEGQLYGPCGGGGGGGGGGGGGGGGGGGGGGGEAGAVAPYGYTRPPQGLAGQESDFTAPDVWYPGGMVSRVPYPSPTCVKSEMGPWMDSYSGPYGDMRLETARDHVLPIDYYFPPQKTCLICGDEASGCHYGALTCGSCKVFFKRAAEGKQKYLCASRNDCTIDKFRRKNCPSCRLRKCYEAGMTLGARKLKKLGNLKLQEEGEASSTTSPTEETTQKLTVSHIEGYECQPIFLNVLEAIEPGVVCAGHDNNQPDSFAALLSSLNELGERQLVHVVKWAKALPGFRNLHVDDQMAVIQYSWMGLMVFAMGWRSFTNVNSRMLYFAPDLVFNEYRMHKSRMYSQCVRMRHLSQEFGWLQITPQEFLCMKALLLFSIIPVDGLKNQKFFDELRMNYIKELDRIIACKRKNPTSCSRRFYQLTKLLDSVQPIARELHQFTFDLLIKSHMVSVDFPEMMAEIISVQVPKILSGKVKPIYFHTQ
Chain of Estrogen receptor (Homo sapiens) (P03372 whole entry, looked up): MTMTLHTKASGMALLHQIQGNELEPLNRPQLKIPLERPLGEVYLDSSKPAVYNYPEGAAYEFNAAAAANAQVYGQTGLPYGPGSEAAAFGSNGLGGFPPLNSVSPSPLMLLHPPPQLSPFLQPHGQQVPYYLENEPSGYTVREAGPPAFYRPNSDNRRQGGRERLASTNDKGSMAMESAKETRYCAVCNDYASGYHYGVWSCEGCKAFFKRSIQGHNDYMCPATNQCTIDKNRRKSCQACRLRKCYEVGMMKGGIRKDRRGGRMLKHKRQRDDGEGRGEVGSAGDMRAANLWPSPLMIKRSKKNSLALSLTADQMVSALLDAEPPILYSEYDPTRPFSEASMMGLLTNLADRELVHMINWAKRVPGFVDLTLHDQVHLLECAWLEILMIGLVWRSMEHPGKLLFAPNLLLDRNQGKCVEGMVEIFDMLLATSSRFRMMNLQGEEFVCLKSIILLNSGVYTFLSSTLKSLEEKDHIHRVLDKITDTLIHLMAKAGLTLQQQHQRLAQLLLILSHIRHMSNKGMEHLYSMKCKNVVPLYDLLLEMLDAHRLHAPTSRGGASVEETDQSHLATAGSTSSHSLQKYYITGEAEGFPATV

| SMILES | Potency [1] | outcome [2] | Potency [3] | outcome [4] | Potency [5] | Potency [6] | Potency [7] | Potency [8] | outcome [9] | Potency [10] | Potency [11] | Potency [12] | outcome [13] | Potency [14] | Potency [15] | outcome [16] | outcome [17] | Potency [18] | Potency [19] | Potency [20] |
| --- | --- | --- | --- | --- | --- | --- | --- | --- | --- | --- | --- | --- | --- | --- | --- | --- | --- | --- | --- | --- |
| CC1(C)NC(=O)NC1=O | inactive | inactive | inactive | inactive | inactive | inactive | inactive | inactive | inactive | inactive | inactive | inactive | inactive | inactive | inactive | inactive | – | – | – | – |
| CN(C)CCOC(=O)COc1ccc(Cl)cc1 | inactive | inactive | inactive | inactive | inactive | inactive | inactive | inactive | inactive | inactive | inactive | – | inactive | inactive | inactive | inactive | inactive | – | – | – |
| CN(C)c1ccc(Cc2ccc(N(C)C)cc2)cc1 | inactive | inactive | inactive | inactive | 22 µM (active) and 21.9 µM (active) | – | inactive | inactive | inactive | inactive | inactive | – | inactive | inactive | – | inactive | – | – | – | – |
| C=CC(C)CCCC(C)(C)O (stereo not drawn) | inactive | inactive | inactive | inactive | inactive | inactive | – | inactive | – | inactive | inactive | – | inactive | inactive | – | inactive | – | inactive | – | – |
| C=Cc1ccc(C)cc1 | inactive | inactive | inactive | inactive | inactive | inactive | inactive | inactive | – | inactive | inactive | – | inactive | inactive | inactive | inactive | – | – | – | – |
| COc1ccccc1OCC(O)CO (stereo not drawn) | inactive | inactive | inactive | inactive | inactive | inactive | inactive | inactive | – | inactive | inactive | – | inactive | inactive | – | inactive | inactive | – | inactive | – |
| O=S(=O)(O)c1ccccc1 | inactive | inactive | inactive | inactive | inactive | inactive | inactive | inactive | inactive | inactive | inactive | – | inactive | inactive | inactive | inactive | – | – | – | – |
| CC(=O)OCc1ccco1 | inactive | inactive | inactive | inactive | inactive | inactive | inactive | inactive | – | inactive | inactive | inactive | inactive | inactive | 68.2 µM (active) and inactive | inactive | – | – | – | – |
| CC(C)CC(=O)CC(C)CC(C)C (stereo not drawn) | inactive | inactive | inactive | inactive | inactive and 19.5 µM (active) | inactive | inactive | inactive | inactive | inactive | inactive | inactive | inactive | inactive | inactive | inactive | – | – | inactive | – |
| CCCCC(C=O)CC (stereo not drawn) | inactive | inactive | inactive and 14.6 µM (active) | inactive | inactive | inactive | – | inactive | inactive | inactive | inactive | inactive | inactive | inactive | inactive | inactive | – | – | – | – |
| C=C(C)CNCC | inactive | inactive | inactive | inactive | inactive | inactive | – | inactive | – | inactive | inactive | – | inactive | inactive | inactive | inactive | – | inactive | – | – |
| CC(C)(C#N)c1cc(Cn2cncn2)cc(C(C)(C)C#N)c1 | inactive | inactive | inactive | inactive | inactive | inactive | inactive | inactive | inactive | inactive | inactive | inactive | inactive | inactive | inactive | inactive | inactive | – | – | – |
| COc1ccc(CCC(C)=O)cc1 | inactive | inactive | inactive | inactive | inactive | inactive | – | inactive | – | inactive | inactive | – | inactive | inactive | inactive | inactive | – | inactive | – | – |
| CC(C)OC(=O)COc1ccc(Cl)cc1Cl | inactive | inactive | inactive | inactive | inactive | inactive | inactive | inactive | inactive | inactive | inactive | – | inactive | inactive | inactive | inactive | – | – | – | inactive |
| Nc1ccc(Cl)c(N)c1 | inactive | inactive | inactive | inactive | inactive | inactive | – | inactive | inactive | inactive | inactive | inactive | inactive | inactive | inactive | inactive | – | – | – | inactive |
| CCNc1cccc(C)c1 | inactive | inactive | inactive | inactive | inactive | inactive | inactive | inactive | inactive | inactive | inactive | inactive | inactive | inactive | inactive | inactive | – | – | – | – |
| CC(C)(Oc1ccc(CCNC(=O)c2ccc(Cl)cc2)cc1)C(=O)O | inactive | inactive | inactive | inactive | inactive | inactive | inactive | inactive | – | inactive | inactive | inactive | inactive | inactive | inactive | inactive | inactive | – | – | – |

From PubChem BioAssay (Tox21)
